Screen size: about 1,300 compounds; fewer than 10 were called active. No rule for the calls is given here. These entries were drawn from the full list.
test system: metallo-beta-lactamase IMP-1 (Pseudomonas aeruginosa); assay: IMP-1 enzyme inhibition by VIM-2 hits – biochemical, epi-absorbance readout, triplicate, selectivity assay for selective VIM-2 inhibitor project, confirmation (AID 1856); conditions: purified IMP-1, nitrocefin hydrolysis, epi-absorbance fluorescence; at 5.6 µM; hits give high values;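 also: 0% = enzyme with vehicle and 100% = vehicle without enzyme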

inhibition, inactive:
C=CCn1c(-c2ccccc2OCC)n[nH]c1=S -2.2%, Cc1cc(NCc2ccco2)n2c(nc3ccccc32)c1C#N -3.37%, O=C(COc1cc2oc(=O)c3c(c2cc1Cl)CCC3)NCCCN1CCOCC1 -1.87%, CCN(CC)c1ccc2cc(C(N)=O)/c(=N\NC(=O)c3ccncc3)oc2c1 -2.41%, Cc1cccn2c(=O)c(C=O)c(Nc3ccc(S(N)(=O)=O)cc3)nc12 -3.66%, COc1nc(N=C(N)N)nc2c(C)cccc12 -3.85%, COc1cc(NC(=O)C2=C(C)OCCS2)c(Cl)cc1C(=O)NCCN1CCN(C)CC1 -2.62%, CCN1CCN(CCNC(=O)c2ccc3c(c2)NC(=O)/C(=C\c2ccc(OC)c(OC)c2)S3)CC1 -3.87%, Cn1c(-c2sccc2OCc2cccc(C(F)(F)F)c2)n[nH]c1=S -2.3%, CCOC(=O)N1CCN(C(=O)C2CCN(c3ncnc4c3sc3cccc(F)c34)CC2)CC1 -2.28%, Cc1cc(-c2ccc(/C=N/n3cnnc3)o2)c([N+](=O)[O-])cc1C -2.82%, CNC(=O)c1ccsc1NC(=O)c1ccc(S(=O)(=O)N2CCOCC2)cc1 -2.75%, Cc1cc(C)c2nc3nc(C)cc(C)c3c(N)c2c1 -3.37%, COc1ccc(-c2nn3c(-c4ccccc4)nnc3s2)cc1OC -2.66%, CCc1cc(=O)oc2cc(C)cc(OCC(=O)N3CCC[C@@H]3C(=O)O)c12 -3.22%, NC(=O)C1CCN(C(=O)COc2ccc3c4c(c(=O)oc3c2)CCC4)CC1 -2.5%, COc1cc(/C=N/Nc2nn3cnnc3c3ccccc23)cc(OC)c1OC -2.07%, Cc1cc([N+](=O)[O-])c(-c2ccc(/C=N/n3cnnc3)o2)cc1Cl -2.7%, COc1ccc(Nc2cc(C)nc(-n3nc(C)cc3C)n2)cc1 -4.36%, COc1cc(-c2nn3c(-c4cccc(C)c4)nnc3s2)cc(OC)c1OC -3.37%, CCN1CCCC1CNC(=O)c1cc2c(=O)n(C)c3ccccc3c2n1C (stereo not given) -1.43%, COC(=O)c1c(NC(=O)c2ccc(S(=O)(=O)N3CCOCC3)cc2)sc2c1CCN(C(C)C)C2 -3.07%, Cc1nc2ccccc2c2oc(C(=O)NCCCN3CCC(C)CC3)cc12 -2.57%, O=C(NCCCN1CCOCC1)c1cnn2c(-c3ccccc3)cc(-c3ccccc3)nc12 -1.31%, CCOc1cc(/C=C2\SC(N3CCCC(C)C3)=NC2=O)ccc1O (stereo not given) -1.58%

— PubChem BioAssay AID1856 (The Scripps Research Institute Molecular Screening Center, 2009)
